Laboratory results published in PubChem BioAssay AID651610 (Broad Institute, 2012).
In all, about 360,000 compounds went through this assay and about 3,900 (1.1%) were called active.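 How the source made its calls: active means mean replicate inhibition score of at least 50 and every replicate individually at or above 50; inconclusive means only one of the two criteria met; inactive means mean below 50 and not all replicates reaching 50.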 What follows is part of a selection rich in actives, with near analogues and random picks from the rest.

test: blockers of JRFL envelope-mediated fusion – HeLa-JRFL effector, CEM21 target cells, luciferase, primary screen (AID 651610); conditions: HeLa-JRFL Env/CEM21 cell fusion, stronger effect = higher value; at 16.7 µM unless noted;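 further: 0% = plate neutral controls and 100% = maraviroc near 300 nM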

| SMILES | inhibition |
| --- | --- |
| CN(C)CC(=O)Nc1ccc2c(c1)[C@H]1C[C@H](CC(=O)NCc3ccccc3)O[C@@H](CO)[C@H]1O2 | -29.2% (inactive) |
| C[C@H]1CN([C@@H](C)CO)C(=O)c2cc(-c3cccnc3)cnc2O[C@@H]1CN(C)C(=O)C1CC1 | 1.19% (inactive) |
| COc1ccc(NC(=O)N(C)C[C@@H]2Oc3ccc(NS(=O)(=O)c4ccc(C)cc4)cc3CC(=O)N([C@@H](C)CO)C[C@H]2C)cc1 | 4.71% (inactive) |
| C[C@@H]1CN([C@@H](C)CO)C(=O)c2cc(C#CCc3ccccc3)cnc2O[C@@H]1CN(C)C(=O)C1CCOCC1 | 6.96% (inactive) |
| CCN(CC)CCN(C(=O)c1ccc(N2C(=O)CCC2=O)cc1)c1nc2cc3c(cc2s1)OCO3 | 13.5% [at 12.3 µM] (inactive) |
| COc1cc(CNC2CCCCC2)c(Br)cc1OC1CCCC1 | -65.6% [at 12.3 µM] (inactive) |
| Cc1noc(C)c1C(=O)NCC1COc2ccccc2O1 (stereo not given) | -5.41% [at 12.3 µM] (inactive) |
| C[C@@H]1CN([C@H](C)CO)C(=O)Cc2cc(NC(=O)CCCN(C)C)ccc2O[C@@H]1CN(C)S(=O)(=O)c1cccs1 | -1.4% (inactive) |
| C[C@H](CO)N1C[C@H](C)[C@H](CN(C)C(=O)NC2CCCCC2)OCCCC[C@H](C)Oc2ccc(NC(=O)Nc3ccc4c(c3)OCO4)cc2C1=O | 18.2% (inactive) |
| C[C@@H]1CN([C@H](C)CO)C(=O)c2cccc(NC(=O)Nc3cccc4ccccc34)c2O[C@@H]1CN(C)C(=O)Nc1cccc2ccccc12 | -85% (inactive) |
| NC(=O)CSc1nnc(NC(=O)c2ccc(Br)o2)s1 | -7.67% [at 12.3 µM] (inactive) |
| CO[C@H]1CN(C)C(=O)c2cc(NC(=O)C3CC3)ccc2OC[C@@H](C)N(CCc2ccccc2)C[C@H]1C | -0.128% (inactive) |
| C[C@@H]1CCCCO[C@H](CN(C)C(=O)Nc2ccc(C(F)(F)F)cc2)[C@@H](C)CN([C@@H](C)CO)C(=O)c2cc(NS(=O)(=O)c3cccs3)ccc2O1 | 3.25% (inactive) |
| C[C@H]1CN([C@@H](C)CO)C(=O)c2cc(C#CC3(O)CCCC3)cnc2O[C@@H]1CN(C)C(=O)Cc1ccccc1 | 15.7% (inactive) |
| Cc1ccc(S(=O)(=O)Nc2ccc3c(c2)CC(=O)N([C@H](C)CO)C[C@@H](C)[C@H](CN(C)Cc2ccc(C(F)(F)F)cc2)O3)cc1 | 8.6% (inactive) |
| Cc1ccccc1S(=O)(=O)N[C@H]1CC[C@H](CCn2cc(-c3ccc(F)cc3)nn2)O[C@H]1CO | 4.55% (inactive) |
| O=C(C[C@H]1C[C@@H]2c3cc(NC(=O)C4CCC4)ccc3O[C@@H]2[C@H](CO)O1)NCCN1CCCCC1 | 16.8% (inactive) |
| CC1CCCN(c2cccc3c2S(=O)(=O)N(Cc2ccc(F)cc2)[C@@H](C)[C@H](c2ccccc2)O3)C1 (stereo not given in full) | -2.41% [at 12.3 µM] (inactive) |
| C[C@@H]1CN([C@@H](C)CO)C(=O)Cc2cc(NS(=O)(=O)c3ccc(Cl)cc3)ccc2O[C@H]1CN(C)CC1CCCCC1 | 32.1% (inactive) |
| C[C@@H]1CCCCO[C@H](CN(C)C)[C@H](C)CN([C@@H](C)CO)C(=O)c2cc(NS(=O)(=O)c3cn(C)cn3)ccc2O1 | 57.7% (active) |
| O=C(C[C@@H]1C[C@@H]2c3cc(NC(=O)C4CCC4)ccc3O[C@@H]2[C@@H](CO)O1)NCCN1CCCCC1 | -4.86% (inactive) |
| C[C@H](CO)N1C[C@H](C)[C@H](CN(C)C(=O)Nc2ccc(C(F)(F)F)cc2)OCCCC[C@H](C)Oc2ccc(NC(=O)C3CCCCC3)cc2C1=O | 9.61% (inactive) |
| COc1ccc(CCN2C(=O)c3[nH]nc(-c4ccccc4O)c3C2c2ccc(C)cc2)cc1OC (stereo not given) | 101% [at 12.3 µM] (active) |
| C/C=C/c1cnc2c(c1)C(=O)N([C@@H](C)CO)C[C@@H](C)[C@H](CN(C)C(=O)c1cnccn1)O2 | 4.56% (inactive) |
| COc1ccccc1CNC(=O)C[C@H]1C[C@H]2c3cc(NS(=O)(=O)c4ccc(F)cc4)ccc3O[C@H]2[C@@H](CO)O1 | -11.5% (inactive) |

| SMILES | inhibition |
| --- | --- |
| COc1ccc(S(=O)(=O)Nc2cccc3c2O[C@H](CN(C)C(=O)NC(C)C)[C@H](C)CN([C@H](C)CO)C3=O)cc1 | -9% (inactive) |
| COc1ccc(-c2cn[nH]c2-c2ccc(OC)cc2)cc1 | 60.2% [at 12.3 µM] (active) |
| C[C@@H]1CN([C@@H](C)CO)C(=O)Cc2cc(NC(=O)Nc3ccccc3)ccc2O[C@@H]1CN(C)S(=O)(=O)c1ccc(F)cc1 | 56.4% (active) |
| COc1ccc(Oc2cn[nH]c2-c2ccc(OC)cc2O)cc1 | 4.87% [at 12.3 µM] (inactive) |
| C[C@@H]1CN([C@@H](C)CO)C(=O)Cc2cc(NS(=O)(=O)c3ccc(F)cc3)ccc2O[C@@H]1CN(C)S(=O)(=O)c1cccs1 | 2.26% (inactive) |
| Cc1ccc(S(=O)(=O)Nc2cccc3c2O[C@H](CN(C)S(=O)(=O)c2cn(C)cn2)[C@H](C)CN([C@H](C)CO)C3=O)cc1 | -8.23% (inactive) |
| COc1ccc(CN(C)C[C@H]2Oc3c(NC(=O)C4CCCCC4)cccc3C(=O)N([C@@H](C)CO)C[C@@H]2C)cc1 | 7.57% (inactive) |
| CN(C(=O)CCN1C(=O)/C(=C/c2ccccc2F)SC1=S)C1CCS(=O)(=O)C1 (stereo not given) | -6.28% [at 12.3 µM] (inactive) |
| C[C@@H](O)C#Cc1cnc2c(c1)C(=O)N([C@@H](C)CO)C[C@H](C)[C@H](CN(C)C(=O)c1ccccc1F)O2 | 5.54% (inactive) |
| COCC#Cc1cnc2c(c1)C(=O)N([C@@H](C)CO)C[C@@H](C)[C@@H](CN(C)C(=O)Nc1ccccc1OC)O2 | 2.09% (inactive) |
| C#Cc1cc(N2CCN(C(=O)c3ccoc3)CC2)n2nc(-c3cccc(Cl)c3)cc2n1 | 2.89% [at 12.3 µM] (inactive) |
| COc1ccc(NC(=O)N(C)C[C@@H]2OCCCC[C@@H](C)Oc3ccc(N(C)C)cc3C(=O)N([C@H](C)CO)C[C@@H]2C)cc1 | 7.61% (inactive) |
| C[C@@H]1CN([C@@H](C)CO)C(=O)c2cc(NC(=O)Nc3ccc4c(c3)OCO4)ccc2O[C@@H]1CN(C)C(=O)Nc1ccc2c(c1)OCO2 | 16% (inactive) |
| CCC(=O)N(C)C[C@@H]1Oc2ncc(C3=CCCC3)cc2C(=O)N([C@H](C)CO)C[C@@H]1C | 0.169% (inactive) |
| Cc1cc(C)cc(N2C(=O)CSC2c2cccc([N+](=O)[O-])c2)c1 (stereo not given) | -6.42% (inactive) |
| Cn1c(C(=O)N2CCC(C(N)=O)CC2)cc2c(=O)n(C)c3ccccc3c21 | 0.068% [at 12.3 µM] (inactive) |
| C[C@H](NC(=O)c1nc[nH]c1C(=O)NCC(=O)OC(C)(C)C)C(=O)OCc1ccccc1 | -4.51% [at 12.3 µM] (inactive) |
| C[C@H]1CN([C@@H](C)CO)C(=O)Cc2cc(NC(=O)Cc3ccccc3)ccc2O[C@H]1CN(C)S(=O)(=O)c1cccs1 | 98.7% [at 12.3 µM] (active) |
| COc1ccccc1C(=O)NC(CCSC)C(=O)N1CCN(C(C)=O)CC1 (stereo not given) | -8.21% [at 12.3 µM] (inactive) |
| C[C@H](CO)N1C[C@H](C)[C@@H](CN(C)C(=O)Nc2cccc3ccccc23)OCCCC[C@H](C)Oc2ccc(N(C)C)cc2C1=O | 67.4% (active) |
| C[C@H](CO)N1C[C@H](C)[C@H](CN(C)C(=O)c2ccccc2)OCCCC[C@H](C)Oc2ccc(NS(C)(=O)=O)cc2C1=O | -12.1% (inactive) |
| COc1ccc(NS(=O)(=O)c2ccc(NC(C)=O)cc2)cc1OC | 62.4% [at 12.3 µM] (active) |
| Cc1cccc(CS(=O)(=O)c2ncc(Cl)c(C(=O)Nc3ccc(F)cc3)n2)c1 | -12.3% [at 12.3 µM] (inactive) |
| C[C@@H]1CCCCO[C@@H](CN(C)S(=O)(=O)c2ccc(F)cc2)[C@@H](C)CN([C@@H](C)CO)C(=O)c2cc(NC(=O)Nc3ccc(F)cc3)ccc2O1 | -9.74% (inactive) |
| Cc1ccccc1-n1cc(CNC(=O)CC2C(=O)NCCN2C/C=C/c2ccccc2)cn1 (stereo not given) | 58% [at 12.3 µM] (active) |

| SMILES | inhibition |
| --- | --- |
| CN(C)CCN(C(=O)C1=COCCO1)c1nc2ccc(Cl)cc2s1 | -71.9% [at 12.3 µM] (inactive) |
| C[C@@H]1CCCCO[C@H](CN(C)Cc2ccccc2)[C@@H](C)CN([C@H](C)CO)C(=O)c2cc(NS(C)(=O)=O)ccc2O1 | -1.64% (inactive) |
| C[C@@H]1CCCCO[C@@H](CN(C)C(=O)C2CCCCC2)[C@H](C)CN([C@H](C)CO)C(=O)c2cc(NC(=O)Cc3ccccc3)ccc2O1 | -36.4% (inactive) |
| C[C@H]1CCCCO[C@H](CN(C)C(=O)NC2CCCCC2)[C@@H](C)CN([C@@H](C)CO)C(=O)c2cc(NC(=O)Nc3ccc4c(c3)OCO4)ccc2O1 | 62.7% (active) |
| COc1ccc(NC(=O)Nc2ccc3c(c2)C(=O)N([C@H](C)CO)C[C@H](C)[C@H](CN(C)S(=O)(=O)c2ccc(OC)cc2)O3)cc1 | 59.4% (active) |
| C/C=C/c1ccc([C@@H]2[C@@H](CO)N(C(=O)CN(C)C)C23CN(C(=O)C2CCCC2)C3)cc1 | 25.3% (inactive) |
| COc1cccc(NC(=O)N[C@@H]2CC[C@H](CC(=O)NCc3ccccn3)O[C@H]2CO)c1 | -38% (inactive) |
| CO[C@@H]1CN(C)C(=O)c2cc(NC(=O)c3ccc(F)cc3)ccc2OC[C@H](C)NC[C@@H]1C | -6.15% (inactive) |
| CNC[C@H]1Oc2c(NC(=O)Nc3cccc4ccccc34)cccc2C(=O)N([C@H](C)CO)C[C@H]1C | 56.8% (active) |
| COc1ccc(-c2nnc(SCC(=O)c3ccc4c(c3)OCCO4)o2)cc1 | 22.9% [at 12.3 µM] (inactive) |
| CCCCNC(=O)N(O)C1N(/N=C/c2ccccc2O)C(=S)SC1(C)C (stereo not given) | 89.7% [at 12.3 µM] (active) |
| COc1ccc2c3c([nH]c2c1)[C@H](CO)N(C(=O)c1ccccc1)CC31CN(C(=O)Nc2cccc(F)c2)C1 | 12.9% (inactive) |
| C[C@@H]1CN([C@H](C)CO)C(=O)c2cc(N(C)C)ccc2O[C@@H]1CN(C)S(=O)(=O)c1cn(C)cn1 | 4.03% (inactive) |
| COc1ccc2c3c([nH]c2c1)[C@@H](CO)N(C(=O)Nc1cccc(F)c1)CC31CCN(S(=O)(=O)c2ccccc2)CC1 | 80.9% (active) |
| O=C(C[C@@H]1C[C@H]2c3cc(NC(=O)Nc4ccccc4)ccc3O[C@H]2[C@@H](CO)O1)NC1CCCCC1 | 6.41% (inactive) |
| C[C@@H]1CCCCO[C@H](CN(C)S(=O)(=O)c2cn(C)cn2)[C@H](C)CN([C@@H](C)CO)C(=O)c2cc(NC(=O)Nc3ccc(C(F)(F)F)cc3)ccc2O1 | -4.59% (inactive) |
| C[C@H](CO)N1C[C@H](C)[C@H](CN(C)Cc2ccc(C(=O)O)cc2)Oc2ccc(NS(=O)(=O)c3cn(C)cn3)cc2CC1=O | -3.12% (inactive) |
| CO[C@@H]1CN(C)C(=O)c2cc(NS(=O)(=O)c3ccc(C)cc3)ccc2OC[C@H](C)N(C(=O)NC(C)C)C[C@@H]1C | 64.3% (active) |
| O=c1[nH]c2cccnc2n(CCNc2ncc(C(F)(F)F)cc2Cl)c1=O | -11.9% [at 12.3 µM] (inactive) |
| CC(C)NC(=O)N(C)C[C@H]1Oc2ncc(C#CC3CCCCC3)cc2C(=O)N([C@H](C)CO)C[C@@H]1C | 5.6% (inactive) |
| C=CCOCCN(C)C1=NS(=O)(=O)c2ccccc21 | 1.56% [at 12.3 µM] (inactive) |
| N#Cc1ccc(C(c2nnnn2CCc2ccccc2)N2CCCCCC2)cc1 (stereo not given) | 90.5% [at 12.3 µM] (active) |
| C[C@H]1CN([C@@H](C)CO)S(=O)(=O)c2ccc(C#CC3CCCC3)cc2O[C@@H]1CN(C)C(=O)c1cccc(F)c1 | 33.9% (inactive) |
| O=C(CN(c1cc(C(F)(F)F)ccc1Cl)S(=O)(=O)c1ccccc1)NCc1cccnc1 | 85.1% [at 12.3 µM] (active) |
| CO[C@@H]1CN(C)C(=O)c2cc(NS(=O)(=O)c3cccc(Cl)c3)ccc2OC[C@@H](C)NC[C@@H]1C | 0.008% (inactive) |
